Measured values: PubChem BioAssay (NCI)
About 83,000 compounds went through this panel and 20% of them were active in at least one assay; those are over-represented in the sample as a whole.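 Each cell line was grown in a 96-well plate and treated with one concentration of compound for 48 hours. Values below 10 were considered active.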 Values without a mark were called inactive. Activity calls are given as the source filed them.

Assays:
Experiment in all cases: NCI-60 one-dose screen, 48 h (100 = growth as untreated, 0 = no growth, -100 = all killed)
Details in all cases: 10 µM
NCI-H23 lung = tested on: NCI-H23 lung
NCI-H226 lung = tested on: NCI-H226 lung
HOP-62 NSCLC = tested on: HOP-62 NSCLC
NCI-H460 lung = tested on: NCI-H460 lung
HOP-92 NSCLC = tested on: HOP-92 NSCLC
NCI-H522 lung = tested on: NCI-H522 lung
A549/ATCC NSCLC = tested on: A549/ATCC NSCLC
786-0 renal = tested on: 786-0 renal
COLO 205 colon = tested on: COLO 205 colon

Compound	growth (NCI-H23 lung)	growth (NCI-H226 lung)	growth (HOP-62 NSCLC)	growth (NCI-H460 lung)	growth (HOP-92 NSCLC)	growth (NCI-H522 lung)	growth (A549/ATCC NSCLC)	growth (786-0 renal)	growth (COLO 205 colon)
Cc1ccc(S(=O)(=O)N(C)CCCCCC(=O)O)cc1	99.1%	99.7%	92.3%	107%	110%	90%	95%	95.3%	–
OC(CCN1CCCC1)(c1ccccc1)C1CCCCC1 (stereo not drawn)	103%	94.3%	120%	110%	115%	102%	104%	100%	117%
Cc1ccc(NCCN(C)CC(C)O)c2c(=O)c3ccc(Cl)cc3sc12 (stereo not drawn)	65.7%	85.3%	87.1%	0.284% (active)	34.3%	57.4%	39.6%	47.3%	–
O=C(COc1cccc(/C=C2\CSc3ccccc3C2=O)c1)c1ccc(Cl)cc1	-7.19% (active)	80.1%	79.5%	68.5%	56.5%	-76.8% (active)	40.6%	80.3%	–
CC(=O)Nc1ccc(CC[C@H]2CCC/C=C/[C@@H]3C[C@H](O)C[C@H]3[C@H](O)/C=C/C(=O)O2)cc1	-19% (active)	10.1%	15.7%	13.3%	-15% (active)	-39.3% (active)	11.9%	–	–
Nc1nccc(OCCO)n1	99.8%	96.1%	94%	108%	113%	90.7%	97.4%	102%	–
CCOC(=O)c1cc(C(=O)c2cc(OC)c(OC)c(OC)c2)n2nc(C)ccc12	39.2%	79.5%	51.2%	9.56% (active)	50.1%	3.82% (active)	26.8%	54.4%	–
O=C(O)c1cn(C2CC2)c2cc(N3CCN(C(=O)c4cc(-c5ccc(Cl)cc5)nc5ccccc45)CC3)c(F)cc2c1=O	82.2%	92.3%	82.1%	96.1%	90.1%	86.4%	94.4%	88.3%	110%
O=C(Nc1cc(Cl)cc2c1-c1ccc(Cl)cc1C2O)C(Cl)Cl (stereo not drawn)	79.5%	55%	83.3%	35.9%	77.1%	84.2%	74.5%	98.4%	94.2%
CCn1c(SCCc2ccccc2)nnc1-c1nn(-c2ccc(Cl)cc2Cl)c(-c2ccc(Cl)cc2)c1C	62.2%	58%	101%	73.7%	85%	61.1%	65.1%	72.9%	–
NS(=O)(=O)c1ccc(Br)cc1	96%	110%	82.1%	108%	94%	86.2%	81.8%	89%	–
COc1cc(C)ccc1Oc1nc(Nc2ccc(N3CCOCC3)cc2)ncc1NC(=O)Nc1cc(C(F)(F)F)cc(C(F)(F)F)c1	72%	84.3%	58.5%	24.7%	66.8%	73.2%	14.5%	55%	–
Nc1c(Br)cc(Br)c2c1[nH]c(=O)c1ccccc12	67%	19.5%	22.4%	29.1%	82.8%	87.4%	58.7%	74.3%	–
CCOC(=O)C(C)(c1ccccc1)c1ccccc1	106%	100%	95%	106%	98.6%	94.8%	92.9%	119%	120%
CC(C)(C)c1ccc(S(=O)(=O)Oc2ccc(NC(=O)C3CCCCC3)cc2)cc1	23%	45.4%	88.7%	44.2%	39.6%	25.4%	41.5%	55.4%	–
CCCN(CCC)C(=O)[C@H](CC)[C@@H]1CC[C@@H](C)[C@@H]([C@H](C)[C@@H](O)[C@@H](C)C(=O)[C@H](CC)C2O[C@]3(C=C[C@@H](O)[C@]4(CC[C@@](C)([C@H]5CC[C@](O)(CC)[C@H](C)O5)O4)O3)[C@H](C)C[C@@H]2C)O1 (stereo partly drawn)	-9.41% (active)	-2.4% (active)	14.2%	1.15% (active)	-21.1% (active)	-11.1% (active)	16.6%	15.8%	–

Compound	growth (NCI-H23 lung)	growth (NCI-H226 lung)	growth (HOP-62 NSCLC)	growth (NCI-H460 lung)	growth (HOP-92 NSCLC)	growth (NCI-H522 lung)	growth (A549/ATCC NSCLC)	growth (786-0 renal)	growth (COLO 205 colon)
COc1ccc2c(c1)OC(N)=C(C#N)C2c1cc(OC)c(OC)c(OC)c1 (stereo not drawn)	16.3%	54.2%	38.9%	1.65% (active)	-0.922% (active)	-27.9% (active)	16.2%	15.2%	–
COc1cc(C(=O)N2CCN(c3cc4c(cc3F)c(=O)c(C(=O)NO)cn4C3CC3)CC2)cc(OC)c1OC	94.9%	95.1%	97%	105%	99.1%	87.4%	99%	93.6%	–
O=C(CCCCC(=O)Oc1c(Cl)cc(Cl)cc1[N+](=O)[O-])Oc1c(Cl)cc(Cl)cc1[N+](=O)[O-]	96.5%	106%	102%	106%	118%	89.5%	103%	101%	121%
O=C(CCCSc1nc(-c2ccc(Cl)cc2)cc(-c2ccc(Cl)cc2)n1)NO	13.2%	2.42% (active)	15.4%	0.534% (active)	28%	6% (active)	10.2%	6.25% (active)	–
COc1cc2cc(Oc3ccc(NC(=O)Nc4ccc(Cl)c(Cl)c4)cc3)c(C)nc2cc1OC	8.26% (active)	7.74% (active)	55.2%	3.68% (active)	-9.31% (active)	-13.7% (active)	4.35% (active)	20.3%	4.03% (active)
CCN(CC)CCOc1ccc2c(c1O)C(=O)c1ccccc1C2=O	82.4%	86.2%	73.3%	84.5%	75.3%	82.6%	78.6%	80.1%	46.6%
CCN(CC)CCCC(C)Nc1c2ccc(Cl)cc2nc2ccc(OC)cc12 (stereo not drawn)	44.7%	36.7%	3.18% (active)	2.49% (active)	27.7%	21.1%	17.1%	25.6%	-71.9% (active)
Cc1c[nH]c(=O)n(Cc2nnc(CCC(=O)c3nc4ccccc4[nH]3)o2)c1=O	36.9%	31.7%	17.7%	9.27% (active)	53.2%	12.7%	21.1%	28.7%	-32.7% (active)
Nc1nc(N)c(N)c(Nc2ccc(CCO)cc2)n1	98.3%	96.2%	95.6%	108%	118%	91.9%	102%	109%	95.5%
COc1cc2ncnc(NC3CCC(O)CC3)c2cc1OC (stereo not drawn)	91.2%	92.7%	99.2%	102%	89.7%	81.6%	85.9%	85.5%	102%
COc1ccc(/C=c2\sc3n(c2=O)C(c2cc(OC)c(OC)c(OC)c2)C=C(c2ccc(OC)c(OC)c2)N=3)cc1OC (stereo not drawn)	103%	108%	103%	107%	63.3%	58.1%	100%	78.1%	97.3%
COc1ccc(-c2n[nH]nc2-c2cc(OC)c(OC)c(OC)c2)cc1	10.8%	63.2%	46.2%	2.7% (active)	-1.89% (active)	-24.5% (active)	20.4%	16.9%	-18.5% (active)
O=C(Nc1cccc2c1CCCC2)c1cc2ccccc2cc1O	3.43% (active)	35.1%	69.9%	27.3%	-20.6% (active)	18.8%	33.8%	43.7%	92.3%
CCOC(=O)c1cc(C(=O)c2cc(OC)c(OC)c(OC)c2)n2ncc3ccccc3c12	82.5%	95.1%	89.5%	51.3%	81.6%	39.6%	54.8%	94.5%	60.4%
CC(C)C1=C(O)C2=C(C(=O)C1=O)[C@@]1(C)CCCC(C)(C)[C@@H]1CC2	65.8%	83.5%	70.6%	37.6%	53.6%	86.9%	62.1%	78.7%	92.7%
